“And” between values parts separate entries of the source, which are not always exact repeats. Identical values can stand only once. About 1,200 (0.39%) of roughly 310,000 compounds were called active. A selection follows. Potency and affinity values are given separately. Values without a mark were called inactive. How the calls were made is not given here.

This assay deals with Large T antigen (Simian virus 40) (UniProt P03070). The assay can be described thus: TAg ATPase/helicase activity blockers – biochemical (AID 1903). The note with it: SV40 large T antigen ATPase/helicase inhibition assay; at 20 µM; hits give high values.
Chain of Large T antigen (Simian virus 40) (P03070 whole entry, looked up): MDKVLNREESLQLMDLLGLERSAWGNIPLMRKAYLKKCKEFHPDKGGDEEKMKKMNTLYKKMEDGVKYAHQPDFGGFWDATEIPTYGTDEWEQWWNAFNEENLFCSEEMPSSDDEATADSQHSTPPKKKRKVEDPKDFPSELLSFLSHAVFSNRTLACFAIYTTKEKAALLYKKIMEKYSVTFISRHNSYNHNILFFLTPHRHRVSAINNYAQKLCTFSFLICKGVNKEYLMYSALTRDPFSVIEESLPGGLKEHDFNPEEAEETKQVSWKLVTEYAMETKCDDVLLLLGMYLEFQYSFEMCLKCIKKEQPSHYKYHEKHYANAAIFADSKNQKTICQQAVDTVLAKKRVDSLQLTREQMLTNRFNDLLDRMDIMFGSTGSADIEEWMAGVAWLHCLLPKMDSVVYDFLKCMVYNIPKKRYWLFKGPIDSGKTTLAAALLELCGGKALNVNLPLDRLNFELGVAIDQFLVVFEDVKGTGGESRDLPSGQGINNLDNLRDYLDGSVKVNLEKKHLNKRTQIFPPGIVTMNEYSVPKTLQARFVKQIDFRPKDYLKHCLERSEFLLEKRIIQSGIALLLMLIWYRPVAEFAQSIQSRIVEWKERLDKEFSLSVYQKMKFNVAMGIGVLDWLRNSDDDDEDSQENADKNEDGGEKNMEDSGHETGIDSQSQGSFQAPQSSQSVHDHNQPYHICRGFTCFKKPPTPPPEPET
On to `Cc1[nH]c(=O)[nH]c(=S)c1C(=O)Nc1ccc(Cl)c(Cl)c1`, for which the inhibition is -9.05%.

In the case of `CC1(C(=O)O)CCC(C(=O)Nc2ccc(F)cc2)C1(C)C` (stereo not given), the inhibition is 17.4%.

Consider `O=C1c2ccccc2S(=O)(=O)N1CCOc1ccc(F)cc1`, for which the inhibition was 6.69%.

For the molecule `CCOc1ccc(CCNC(=O)COC(=O)C2=NNC(=O)CC2)cc1OCC`, the inhibition was 12.5%.

In the case of `COc1ccc2c(c1)C1CC(C)(NC(=O)C1S(=O)(=O)c1ccc(F)cc1)O2` (stereo not given), the inhibition is 22.9%.

For `CCOC(=O)c1ccccc1NC(=O)c1cccc2c1C(=O)N(C1CCN(C(=O)OCC)CC1)C2`, the inhibition is 5.81% and 1.24%.

On to `CC[N+](C)(C)CCN(Cc1ccc(Cl)cc1)c1ccccn1`, for which the inhibition was 19.1%.

With `COc1ccc(CN(CCN(C)C)c2ccccn2)cc1`, the inhibition was 11.2% and 4.35%.

In the case of `O=c1[nH]cc(N(CCO)CCO)c(=O)[nH]1`, the inhibition was 15.6%.

On to `O=C(/C=C/c1ccccc1)OCC(=O)N1CCN(c2ccccc2)CC1`, for which the inhibition was 8.9%.

For the molecule `Cc1onc(C(=O)NCc2cccs2)c1[N+](=O)[O-]`, the inhibition is -0.94%.

Consider `NC1=NC(=O)CC(C(=O)NCCc2ccccc2)S1` (stereo not given), for which the inhibition is 13.9%.

Turning to `N#CC(C(=O)Nc1ccc(Cl)cc1)=C1Nc2ccccc2N1`, the inhibition is -0.845%.

Turning to `C/C(Nc1ccc(Cl)cc1)=C(/C#N)C(N)=O`, the inhibition is -6.59%.

With `CCc1cc(C(=O)c2ccccc2OC)c(N)s1`, the inhibition was 12.7%.

As to `COC(=O)/C=C/c1ccc2c(c1)OCO2`, the inhibition is -5.42%.

Turning to `CCCCOC(=O)/C=C/c1ccc(OC(=O)OC)c(OC(=O)OC)c1`, the inhibition is 15.3%.

Take `CCOc1ccc(NC(=S)N(Cc2ccc(Cl)cc2)Cc2ccco2)cc1`: the inhibition is 2.54%.

Regarding `O=C(CS(=O)(=O)Cc1ccccc1)N1CCc2ccccc2C1`, the inhibition was 9.06%.

As to `O=C1N=C(N2CCN(c3ccccc3)CC2)S/C1=C\c1ccco1`, the inhibition was 31.4%.

As for `CCCSC1=N/C(=C\C=C\c2ccco2)C(=O)S1`, the inhibition was 73%.

`O=C1N=C(N2CCCC2C(=O)O)S/C1=C\c1ccco1` (stereo not given): the inhibition is 3.04%.

`O=C(CN1C(=O)S/C(=C\c2ccc(O)cc2)C1=O)c1ccccc1`: the inhibition was 16.6%.

Consider `O=C1N=C(N2CCN(c3ccccc3)CC2)S/C1=C/c1ccco1`, for which the inhibition was 12.4%.

On to `O=C1/C(=C\c2ccc(O)cc2)SC(=S)N1Cc1ccccc1`, for which the inhibition is 7.6%.

As for `Cc1ccc(N=C2NC(=O)/C(=C/C=C/c3ccco3)S2)cc1`, the inhibition was 21.2%.

For `NN1C(=O)/C(=C\c2ccco2)SC1=S`, the inhibition is 45.2%.

Regarding `COc1ccccc1-c1noc(CCCC(=O)NC2CCCCC2)n1`, the inhibition was 29.8%.

With `Cc1cc(C=O)c(C)n1-c1ccc(N2CCOCC2)c([N+](=O)[O-])c1`, the inhibition is 5.88%.

Consider `O=C(COC(=O)c1nc(Cl)ccc1Cl)NCCc1ccccc1`, for which the inhibition was -0.66%.

As to `CCc1ccc(/C=C2/Sc3ccccc3N(CC(=O)NCC3CCCO3)C2=O)cc1` (stereo not given), the inhibition is 3.57%.

In the case of `Cc1ccc(NC(=O)N2CCC(C(=O)c3ccc(F)cc3)CC2)cc1`, the inhibition is 3.7%.

`CCOC(=O)Cn1c(=NC(=O)CN2C(=O)CCC2=O)sc2cc(S(N)(=O)=O)ccc21`: the inhibition is 11.6%.

Regarding `COc1ccc(C(CNc2ccc(S(=O)(=O)N3CCCC3)cc2[N+](=O)[O-])N2CCCC2)cc1` (stereo not given), the inhibition is 0.85%.

Regarding `O=C(C1CCCN(Cc2ccccc2F)C1)N1CCCC1` (stereo not given), the inhibition is -1.92%.

As for `CC1CN(c2nc3c(c(=O)n(C)c(=O)n3C)n2Cc2c(Cl)cccc2Cl)CC(C)O1` (stereo not given), the inhibition is -0.38%.

In the case of `CN(C)S(=O)(=O)c1cccc(NC(=O)COC(=O)COc2ccccc2[N+](=O)[O-])c1`, the inhibition is 8.43%.

As for `CC(=O)C1=C(C)Nc2ncnn2C1c1cccc(Br)c1` (stereo not given), the inhibition was 4.82%.

For the molecule `Cn1c(C(=O)NCCOc2ccccc2Cl)cc(=O)n(C)c1=O`, the inhibition was 3.15%.

On to `CC(C)(O)[C@H]1Cc2cc3ccc(=O)oc3cc2O1`, for which the inhibition was -9.56%.

Take `COc1cc2c(cc1/C=C/C(=O)O)OC(C)C2` (stereo not given): the inhibition is -5.46%.

Consider `CCCc1ccc(S(=O)(=O)N/N=C\c2ccc3c(c2)OCO3)cc1`, for which the inhibition was 10.3%.

`Cc1ccc(S(=O)(=O)NCC(=O)Nc2cccc([N+](=O)[O-])c2)cc1`: the inhibition was 1.03%.

For `Cc1onc(-c2c(Cl)cccc2Cl)c1/C(N)=N/OC(=O)C(C)(C)C`, the inhibition is 7.65%.

`CC[C@H](C)/C=C(C)/C=C/C1=CC2=CC(=O)[C@]3(C)OC(=O)[C@@H](C(C)=O)[C@@H]3C2=CO1`: the inhibition is 18%.

On to `CCC(C)/C=C/C1=CC2=C(Cl)C(=O)C3(C)OC(=O)C(C(=O)C(C)C(C)O)C3C2=CO1` (stereo not given), for which the inhibition was 12.9%.

For `COC(=O)CCC(=O)OC1(C)C(=O)C2=COC(c3ccc(OC)cc3)=CC2=C(Br)C1=O` (stereo not given), the inhibition was 50.8%.

Take `O=C(CSc1nc(-c2ccccc2)c(-c2ccccc2)o1)N1CCOCC1`: the inhibition was 4.01%.

On to `O=C(CNC(=O)c1ccc(Cl)cc1Cl)OCc1nnc(-c2ccccc2)o1`, for which the inhibition is 15.1%.

For `CC1(C)CC(=O)c2sc(NC(=O)C3COc4ccccc4O3)nc2C1` (stereo not given), the inhibition was 4.75%.

In the case of `O=C(C1CCN(S(=O)(=O)c2cccs2)CC1)N1CCCCC1`, the inhibition was 13.9%.

`Cc1cc(C)c2c(CN3CCCCC3)cc(=O)oc2c1`: the inhibition was 20.4%.

Regarding `Cc1cc(C)c2c(CN3CCN(C)CC3)cc(=O)oc2c1`, the inhibition was -0.86%.

`COC1CCN(C(=O)CC2C(=O)NCCN2CC(C)(C)C)CC1` (stereo not given): the inhibition is -3.7%.

Consider `O=C(CC12CC3CC(CC(C3)C1)C2)Nc1nncs1`, for which the inhibition was 12.5%.

With `COc1ccc(NC(=O)CCc2c(C)nc3nc(C)nn3c2C)cc1`, the inhibition is -3.06%.

On to `O=C(c1cc2ccccc2oc1=O)N1CCN(S(=O)(=O)c2ccccc2)CC1`, for which the inhibition was 18.2%.

With `O=C1NN(c2ccccc2)C(=O)/C1=C\c1ccc2c(c1)OCO2`, the inhibition is 18%.

`O=C1NC(=S)N/C1=C/c1cc2c(cc1[N+](=O)[O-])OCO2`: the inhibition is 3%.

With `O=C(CCN1C(=O)/C(=C/C=C/c2ccccc2)SC1=S)Nc1nc2ccccc2s1`, the inhibition was 9.79%.

With `Cc1ccccc1NC(=O)c1ccc2c(c1)CCN2S(C)(=O)=O`, the inhibition was 11.3%.

Regarding `CCC(C)n1c(SCC(=O)/C(C#N)=C(\C)N)nc2ccccc2c1=O` (stereo not given), the inhibition is 7.34%.

For the molecule `C/C(=C\c1ccccc1)C(=O)Nc1nc2ccc([N+](=O)[O-])cc2s1`, the inhibition is 8.41%.

For `Cc1ccc(/C=N/n2c(C)nnc2C)cc1`, the inhibition is 19.4%.

For `CC(/C=N/n1c(-c2cccnc2)n[nH]c1=S)=C\c1ccco1`, the inhibition was 31.8%.

With `Cc1cccc(/C=N/n2c(C)nnc2C)c1`, the inhibition was 10.3%.

As for `Clc1ccccc1CN1CCN(/N=C/C=C/c2ccco2)CC1`, the inhibition was 15.9%.

As to `S=c1[nH]nc(-c2ccncc2)n1/N=C/c1cccc(Cl)c1`, the inhibition is 29.1%.

`S=c1[nH]nc(-c2ccco2)n1/N=C/c1ccc(Cl)cc1`: the inhibition is 31%.

`CC(=C/c1ccccc1)/C=N/n1c(-c2ccncc2)n[nH]c1=S`: the inhibition is 19%.

As for `S=c1[nH]nc(-c2n[nH]c3c2CCC3)n1/N=C/C=C/c1ccccc1`, the inhibition is 20.8%.

Take `COC(=O)c1cn(NC(=O)CC2CCCCC2)c(=O)c2ccccc12`: the inhibition was 1.58%.

With `O=c1[nH]cnc2onc(-c3ccc(F)cc3)c12`, the inhibition was 34%.

Consider `O=[N+]([O-])c1cccc2nc(-c3ccccc3)c(-c3ccccc3)nc12`, for which the inhibition was 1.39%.

As to `CCCCOc1ccc(C(=O)NCc2ccccn2)cc1`, the inhibition is -4.84%.

Take `COc1ccc(C(=O)NC(=S)NC(C)c2ccccc2)cc1` (stereo not given): the inhibition was 5.22%.

Consider `Cc1ccc(C)c(N2CCN(CCCNC(=O)CCn3c(=O)c4cccn4c4cccnc43)CC2)c1`, for which the inhibition is 15.1%.

Turning to `Cc1cc(C(C)(C)C)ccc1OCC(=O)N/N=C\c1c(C)n(C)n(-c2ccccc2)c1=O`, the inhibition is -3.36%.

Take `COc1ccc(CN2CCC(n3nccc3NC(=O)CCOc3ccccc3)CC2)cc1C`: the inhibition was 5.92%.

For the molecule `O=C(NCc1ccco1)c1csc2c1CCCCC2`, the inhibition was 1.56%.

As to `Cc1cc(C)cc(CSCC(=O)N/N=C/c2ccc(OCC(=O)NCc3ccco3)cc2)c1`, the inhibition is 10.9%.

Take `CC(/C=N/n1c(-c2ccc(Cl)cc2)n[nH]c1=S)=C\c1ccco1`: the inhibition was 22.6%.

As to `Cc1ccsc1/C=N/n1c(-c2ccccc2)n[nH]c1=S`, the inhibition is 18.6%.

For `CC(/C=N/n1c(-c2ccc(C)cc2)n[nH]c1=S)=C\c1ccco1`, the inhibition was 19.5%.

On to `CC(/C=N/n1c(-c2ccco2)n[nH]c1=S)=C\c1ccco1`, for which the inhibition is 28.2%.

`CC(/C=N/n1c(-c2ccccc2)n[nH]c1=S)=C\c1ccco1`: the inhibition is 33.1%.

In the case of `Cc1ccsc1/C=N/n1c(-c2ccncc2)n[nH]c1=S`, the inhibition was 25.6%.

Regarding `CCOc1ccccc1NC(=S)NCCc1ccc(F)cc1`, the inhibition was 2.66%.

For the molecule `O=C(CS(=O)(=O)c1ccc(F)cc1)Nc1nnc(-c2cccs2)o1`, the inhibition is 28.3%.

With `COc1ccc(OC(=O)COc2ccc(Cl)cc2)cc1`, the inhibition was 21.7%.

`Cc1cccc(NC(=S)N2CCN(c3ccccn3)CC2)c1`: the inhibition is 7.16%.

As to `COC(=O)C1=NNC2(C)C(=O)N(c3ccc(C)cc3)C(=O)C12` (stereo not given), the inhibition was 1.54%.

As to `CCc1c(C)c(C#N)c2nc3ccccc3n2c1Cl`, the inhibition was -5.75%.

In the case of `Cc1cc(C(C)C)n2c(nc3ccccc32)c1C#N`, the inhibition is 3.46%.

For the molecule `CCc1ccc(N(C(=O)CNC(=O)c2ccco2)C(C(=O)NC2CCCC2)c2cccnc2)cc1` (stereo not given), the inhibition was 12.2%.

The values above are taken from PubChem BioAssay AID1903 (Southern Research Specialized Biocontainment Screening …, 2009).
